From PubChem BioAssay AID430 (Sanford-Burnham Center for Chemical Genomics, 2006)
Screen size: about 63,000 compounds; about 1,100 (1.7%) were called active. Shown is part of a subset that was picked to be rich in actives. Entries with a potency or affinity are not part of this list. A number with no mark means an inactive call. No stated cut-off is given here; in the data, active means cytotoxicity above about 50%; inactive means the rest.

Assay: cytotoxicity in HPDE-C7 cells, cell-based, fluorescence, HTS (AID 430);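 further: cells exposed to compound for 48 hours before viability readout; 0% = vehicle and 100% = reference cytotoxic drug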
Conditions: HPDE-C7 pancreatic duct cells viability, at 10 µM, active compounds read high

| SMILES | cytotoxicity |
| --- | --- |
| NS(=O)(=O)c1ccc(NC(=O)CSC2CCCCC2)cc1 | -4.6% |
| COc1ccc(CNC(=O)C(C#N)c2nc3ccccc3nc2N2CCN(C)CC2)cc1 (stereo not given) | 72% (active) |
| CCC(Sc1nccn1C)C(=O)Nc1cccc2ccccc12 (stereo not given) | -6.2% |
| COc1ccccc1-n1nnnc1SCc1ccccc1 | -13.8% |
| COc1cccc(-c2cc(C(=O)N3CCN(c4ncccn4)CC3)c3ccccc3n2)c1 | -4.1% |
| Cn1c(-c2ccc3c(c2)OCO3)cnc1NCc1cccc(Cl)c1 | 71.3% (active) |
| Cc1ccccc1S(=O)(=O)Cc1ccc(C(=O)N2CCN(C3CCCCC3)CC2)o1 | -7% |
| Cc1c(/C=N/n2cnnc2)c2ccccc2n1CCOc1ccc(Cl)cc1 | 15.9% |
| COCCSc1ccccc1C(=O)Nc1nncs1 | -5.4% |
| COC(=O)c1sc(NC(=O)CSc2nnc(C(C)C)n2C)nc1C | -8.2% |
| CC(C)Cn1c(CN2CCN(c3ccccc3F)CC2)nc2c1c(=O)[nH]c(=O)n2C | -0.6% |
| Cc1nn(CCO)c2c1C(=O)CCC2 | -9.1% |
| Cc1ccc2[nH]c3c(c2c1)CCC3=O | -7.5% |
| CCOC(=O)c1c(NC(=O)CN2CCOCC2)sc2c1CCCC2=O | 3.3% |
| CCCn1c(SCC(=O)Nc2ccc3c(c2)OCO3)nc2c1c(=O)n(C)c(=O)n2C | -4.6% |
| Cc1cccc(CN2CCN(C(=O)c3ccccc3F)CC2)c1 | 5.3% |
| CCN1C(=O)c2cccc3c(NC(=O)c4ccc(S(=O)(=O)N(C)C)cc4)ccc1c23 | -24.8% |
| CCn1c(Cc2ccccc2)nnc1SCC(=O)Nc1nc2ccccc2s1 | -5% |
| COc1cc(S(=O)(=O)N2CCN3CCCC3C2)ccc1-n1cnnn1 (stereo not given) | 5.7% |
| CCCS(=O)(=O)N1CCCC(C(=O)N2CCC(Cc3ccccc3)CC2)C1 (stereo not given) | 0.4% |
| COc1ccccc1-n1c(SCC(=O)N2CCCCC2)nc2cccnc21 | -11.8% |
| COc1ccc(Nc2cc(C)nc(-n3nc(C)cc3C)n2)cc1 | 66.9% (active) |

| SMILES | cytotoxicity |
| --- | --- |
| CCn1c2c(c3cc(C(=O)O)ccc31)CCCC2=O | -6.9% |
| Cc1ccccc1S(=O)(=O)Cc1ccc(C(=O)N2CCN(c3ncccn3)CC2)o1 | -19.4% |
| COc1ccc(CCNc2nnc(Sc3nnnn3-c3ccccc3)s2)cc1OC | 53.9% (active) |
| COc1cccc(NC(=O)c2ccccc2-c2nc(-c3cccc(C)c3)no2)c1 | 24.8% |
| COc1ccc(NC(=O)N(CCC(C)C)C(C)c2ccccn2)c(OC)c1 (stereo not given) | -1.9% |
| COc1ccc(C2CC(=O)C3=C(C2)NC(C)=C(C#N)C3c2ccc(N(C)C)cc2)cc1 (stereo not given) | -4.4% |
| CCOC(=O)N1CCC(NC(=O)CC(NS(=O)(=O)c2ccc(Cl)cc2)c2ccco2)CC1 (stereo not given) | -6.1% |
| CC(Sc1ccccc1)C(=O)Nc1ccc(S(=O)(=O)N2CCOCC2)cc1 (stereo not given) | -9.5% |
| O=C(Cc1cccs1)Nc1cccc(C(=O)Nc2ccco2)c1 | 54.2% (active) |
| O=C(Nc1ccon1)c1cccc(S(=O)(=O)N2CCCC2)c1 | -18.1% |
| O=C(NCC1CCCO1)C1CCC(CNS(=O)(=O)c2ccccc2)CC1 (stereo not given) | 13.6% |
| COc1ccc(C2c3c(oc4c(C)cc(C)cc4c3=O)C(=O)N2Cc2cccnc2)cc1OC (stereo not given) | 43.3% |
| CC(C)CC(OC(=O)c1ccco1)C(=O)NC1CCCCC1 (stereo not given) | -5.1% |
| COc1ccc(S(=O)(=O)C(C#N)c2nc3ccccc3nc2N2CCCCC2)cc1 (stereo not given) | -10.2% |
| CCOC(=O)N1CCN(C(=O)c2cn(C)c(=O)c3c2c2ccccc2n3C)CC1 | -11.5% |
| CCCCOCCCNC(=O)c1c(-c2ccccc2)noc1C | 6.3% |
| CCn1c(SCC(=O)N2CCN(c3ccc(Cl)cc3)CC2)nc2ccccc2c1=O | 2.2% |
| COc1ccc(N(C)S(=O)(=O)c2cccc3cccnc23)c(OC)c1 | 51.4% (active) |
| CC1=NC(Nc2nc(C)c3ccccc3n2)=NC(C)(C)C1 | 1.1% |
| COc1ccc(CNC(=O)c2cc(-c3ccc(OC)c(OC)c3)on2)cc1 | 1% |
| O=C(Nc1ccc2c(c1)CCC2)c1cnn2c1NC(c1ccco1)CC2C(F)(F)F (stereo not given) | -4.4% |
| CN(Cc1ccccc1)S(=O)(=O)c1ccc(C(=O)Nc2nnc(C3CC3)o2)cc1 | 28.3% |

| SMILES | cytotoxicity |
| --- | --- |
| CCCCSCCCNC(=O)CS(=O)Cc1nc(-c2cccc(C)c2)oc1C (stereo not given) | -17.4% |
| CC(=O)c1sc(NC(=O)C2(F)C(F)(F)C(F)(F)C(F)(F)C(F)(F)C2(F)F)nc1C | 52.4% (active) |
| O=c1[nH]cnc2scc(-c3ccc(F)cc3)c12 | -4.9% |
| CCn1c(COc2ccc3c(c2)OCO3)nnc1SCC(=O)c1ccccc1 | -1.4% |
| COc1ccc(NC(=O)CN(C)S(=O)(=O)c2cccc3cccnc23)cc1 | -4.1% |
| O=S(=O)(c1ccc(Oc2ccc(S(=O)(=O)N3CCOCC3)cc2)cc1)N1CCOCC1 | -11.9% |
| COc1ccc(NC(=O)c2ccc(CN3CCN(c4ccccc4)CC3)cc2)cc1OC | -17.4% |
| O=c1c2ccccc2oc2ncccc12 | -24.9% |
| CS(=O)(=O)N(CC(=O)NCc1ccco1)Cc1ccc(Cl)cc1 | -9.3% |
| CCNC(=O)CCC(=O)Nc1cc(Cl)ccc1C | -6.9% |
| COc1ccc(CN2CCN(C(=O)c3cc(OC)c(OC)c(OC)c3)CC2)cc1OC | -11.1% |
| Cc1cc(N2C(=O)C(=O)/C(=C(/O)c3ccc(F)cc3)C2c2ccc(F)cc2)no1 (stereo not given) | 23.3% |
| Fc1ccc(-c2nnc(-c3ccc(Cl)cc3Cl)o2)cc1 | 1.1% |
| O=C(Nc1nc(-c2ccncc2)cs1)c1ccco1 | 9.1% |
| COc1ccc(C(c2nnnn2CCc2ccccc2)N2CCN(C3CCCC3)CC2)cc1 (stereo not given) | -6.9% |
| CCOC(=O)C1C2C=CC3(CN(c4cccc(Cl)c4)C(=O)C13)O2 (stereo not given) | -0.8% |
| Cc1sc2nc3n(c(=O)c2c1C)CCCS3 | 3.5% |
| CCNC(=O)N1C(=O)C2(OCCO2)c2ccccc21 | -15.9% |
| CCOC(=O)C1CCN(Cc2ccc(O)c3ncccc23)CC1 | 60.3% (active) |
| O=c1c2ccccc2c(C=NCCO)c(O)n1-c1ccccc1 | 1.2% |
| CCCc1nc(N2CCOCC2)c(C#N)c2c1CCCC2 | -18.8% |
